Screening data (PubChem)
INS promoter inh: TRM-6 insulin promoter activity inhibition; TRM-6 cells (human fetal islet line), insulin promoter-eGFP reporter, imaging; reporter expression induced with tamoxifen; AID 1273; actives 0.9% (n = 130,000); inhibition, % at 2 µM;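 active means inhibition above the mean plus 3 SD, with well images judged a real hit on visual review, cut at about 60% in these data, passing the limit was not always enough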
Hsp70 activator: Hsp70 transcriptional activation, primary screen | HeLa Hsp70 promoter luciferase reporter, luminescence; scaled: vehicle 0, proteasome-inhibitor control 100% | activation, % at 10 µM | actives 0.04% (n = 200,000) | AID 1203;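 active means activation above the mean across all tested compounds plus 3 SD, cutoff set per campaign, cut at about 5.5% in these data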;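 further: 100% = MG132 at 30 µM as the positive control and 0% = DMSO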
S1P4 antag: antagonists of human S1P4 receptor. S1P4-expressing cells, antagonist mode, reporter read-out. actives 0.26% (n = 220,000). O95977. inhibition, % at 4.98 µM; in the data active means inhibition above about 29%;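 further: 0% = wells stimulated with agonist and 100% = vehicle wells without agonist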
Target sequence (O95977 whole entry, looked up): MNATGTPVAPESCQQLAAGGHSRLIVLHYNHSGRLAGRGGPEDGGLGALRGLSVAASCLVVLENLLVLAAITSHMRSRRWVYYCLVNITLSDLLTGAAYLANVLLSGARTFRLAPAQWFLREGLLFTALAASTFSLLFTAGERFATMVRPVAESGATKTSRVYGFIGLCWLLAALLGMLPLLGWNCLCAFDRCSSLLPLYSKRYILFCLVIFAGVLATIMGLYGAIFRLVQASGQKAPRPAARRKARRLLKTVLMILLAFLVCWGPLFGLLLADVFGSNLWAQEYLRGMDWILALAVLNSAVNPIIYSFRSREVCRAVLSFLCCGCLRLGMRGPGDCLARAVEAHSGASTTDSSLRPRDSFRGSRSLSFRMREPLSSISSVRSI
S1P4 agonist: activates the human S1P4 receptor | S1P4-expressing cell line, agonist reporter assay | activation, % at 4.98 µM | O95977 | actives 0.35% (n = 220,000); in the data active means activation above about 11%;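 further: 0% = DMSO vehicle and 100% = reference agonist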
S1P3 antagonist: antagonists of human S1P3 receptor; CHO S1P3 NFAT-BLA reporter, FRET fluorescence, antagonist mode; inhibition, % at 4.98 µM; actives 0.27% (n = 170,000);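 active means inhibition above the plate cutoff, the mean inhibition of test wells on that plate plus 3 SD, cut at about 28% in these data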;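 further: cells challenged with S1P at its EC80 of 0.8 µM; blue over green emission ratio from cleaved BLA substrate after 4 h stimulation; 0% = S1P-stimulated wells and 100% = unstimulated DMSO-only wells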
Ins promoter up: MIN6 insulin promoter up-regulation | MIN6 insulin promoter-GFP reporter, high-content imaging; stronger effect = higher value | z-score at 5 µM | actives 0.3% (n = 190,000);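 active means z-score above 3 at 5 µM with at least 500 cells counted in the well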
Numbers without * were called inactive; nt = not tested or not shown. A selection: hits, their analogues and other compounds. The true share with any hit is near 1.5%.

SMILES	INS promoter inh	Hsp70 activator	S1P4 antag	S1P4 agonist	S1P3 antagonist	Ins promoter up
O=C(N/N=C/c1cc([N+](=O)[O-])c(N2CCOCC2)cc1N1CCOCC1)c1cccnc1	69*	0	0	-1	3	-1.4
CCOC(=O)N1N=C(c2ccc(OC)cc2)CC1(O)C(F)(F)F (stereo not given)	nt	0	13	1	1	-0.39
Cc1nc(S(=O)(=O)Cc2ccccc2Cl)nc2c1CCC2	73*	0	6	0	0	0.71
CCOc1nc(NC(=O)NS(=O)(=O)Oc2cccc(Cl)c2)nc(-c2ccccc2)n1	78*	-1	-11	-2	-8	-0.28
CN(C)c1ccnc(SCc2ccccc2Cl)c1C#N	73*	0	12	2	2	-0.38
O=C1c2oc3ccc(Br)cc3c(=O)c2C(c2cccnc2)N1Cc1ccco1 (stereo not given)	nt	nt	nt	nt	95*	-0.09
CCOc1ccc2nc(NC(=O)CN3CCC(n4nnc5cc(C(F)(F)F)ccc54)CC3)sc2c1	77*	0	-6	-1	nt	-1.9
CCOCCCNC(=O)C(c1ccc(OC)cc1)N(Cc1ccc2c(c1)OCO2)C(=O)c1ccccc1O (stereo not given)	nt	0	-5	0	12	-0.04
COc1ccc(CCNCC(=O)Nc2ccc(C)c(S(=O)(=O)N(C)C)c2)cc1	33	0	-23	2	-5	-0.48
Cc1nc([N+](=O)[O-])c(C(=O)OCc2ccc(C#N)cc2)n1C	17	0	1	0	-9	-0.32
COc1cccc(CCNC(=O)CC2C(=O)NCCN2Cc2ccc(Cl)c(F)c2)c1 (stereo not given)	nt	0	-22	-1	1	0.01
CN1C(C(=O)NCc2cccc(C(F)(F)F)c2)CC2Cn3c(nc4cc5ccccc5cc43)C21 (stereo not given)	nt	nt	nt	nt	nt	-0.62
CCOC(=O)Nc1ccc2c(c1)N(C(=O)CCN1CCN(CCO)CC1)c1ccccc1S2	89*	-1	6	2	nt	nt
O=C(O)c1ccc(N2CCCCCC2)c(N2C(=O)c3ccccc3C2=O)c1	-15	0	-10	1	-34	-0.82
c1ccc(-c2noc(-c3cccnc3)n2)nc1	89*	0	-3	3	-50	0.58
NNc1ccc2c(C(F)(F)F)cc(C(F)(F)F)nc2n1	-92	0	-10	0	-20	-0.66
CC(C)c1nnc(NC(=O)C2CCCCC2)s1	nt	0	-27	4	94*	-0.45
CCN(CC)c1ccc2cc(C(C)=O)c(=O)oc2c1	18	0	7	5	nt	0.96
Cc1n[nH]c(C)c1N1C(=O)c2cccc3cc(Br)cc(c23)C1=O	3	-1	2	-2	nt	-0.7
S=C(Nc1ccc2cn[nH]c2c1)Nc1ccc(Cl)cc1Cl	-15	0	-12	1	-1	nt
CCc1ccccc1NC1c2ccccc2C(=O)N1Cc1ccco1 (stereo not given)	-100	0	-27	0	75*	nt
COc1ccccc1NC(=O)CSc1nnc(C)o1	nt	0	-2	0	nt	1.3
CCN1CCc2c(sc(NC(=S)NC(=O)c3ccco3)c2C(N)=O)C1	nt	nt	6	1	-19	0.23
CCCc1nc2ccccc2c2nc(N)nn12	87*	0	-13	-2	7	-0.53
CC(Sc1ccccc1)C(=O)NN=C1CCCCCC1 (stereo not given)	53	0	-7	-1	10	8.1*
SMILES	INS promoter inh	Hsp70 activator	S1P4 antag	S1P4 agonist	S1P3 antagonist	Ins promoter up
Cc1ccc(S(=O)(=O)/N=c2\sccn2C)cc1	-23	0	-13	0	nt	-0.11
O=C(NCC1CCCO1)C(=O)c1c[nH]c2ccccc12 (stereo not given)	18	0	2	-1	-4	0.75
Cc1ccc(S(=O)(=O)N2CC(=NO)C2)cc1	nt	-1	4	1	66*	0.18
COc1cccc(Nc2nc3ccccc3n3cnnc23)c1	nt	0	-14	0	nt	0.67
CCOC(=O)/C(N=Nc1sc(C(=O)OC)c(C)c1C(=O)OCC)=C(\O)CCl	nt	0	-18	0	-22	0.44
CCC(C)N(CC(=O)Nc1cccc(C)c1C)C(=O)CCl (stereo not given)	100*	0	-2	-1	-3	0.22
COc1ccc(/C=C(\C#N)C(=O)OCC(=O)Nc2c(C)cccc2C(C)C)cc1	25	0	-13	-1	2	3.4*
CCc1ccc(NC(=S)N2CCCCCCC2)cc1	79*	0	-9	0	-14	0.19
CCn1cc(Cl)c(C(=O)N2N=C(c3ccc4ccccc4c3)CC2c2ccccc2O)n1 (stereo not given)	67*	0	-1	2	6	-0.24
